Measurements as given in ChEMBL document CHEMBL4513216, “Probing the Open Global Health Chemical Diversity Library for Multistage-Active Starting Points for Next-Generation Antimalarials” (ACS Infect Dis, 2020).
Hit rate of the full screen: of about 69,000 compounds, about 8,600 (12%) showed an effect of 50% or more. The full list was thinned out, with strong results kept by preference.

System: Plasmodium berghei
Experiment: Screen against P. berghei liver stage (PbLuc), transformed with Luciferase, at 10uM
Assay type: functional, HepG2
Conditions: tested at 10 uM

| Structure (SMILES) | INHIBITION |
| --- | --- |
| N#Cc1ccc(S(=O)(=O)NC(=O)c2csc(-c3ccco3)n2)cc1 | 54.3% |
| CS(=O)(=O)c1ccc(NC(=O)CSC(F)(F)F)cn1 | 39.8% |
| COC(CNC(=O)C1CC1)c1ccc(C)s1 (stereo unspecified) | 20.4% |
| Cc1cc(C)n(C2CCCN(C(=O)c3csc(C4CC4)n3)C2)n1 (stereo unspecified) | 34.7% |
| COc1ccc(CCCN(C)C(=O)c2cc(Cl)c[nH]2)cc1OC | 16.6% |
| CCCn1nc2c(cc1=O)CN(CCN1CCCC1=O)CC2 | -7.35% |
| COc1ccc(-c2cc(N)on2)cc1 | -3.34% |
| COCCN1CCCn2cnc(CNC(=O)N(C)C)c2C1 | 29.8% |
| CCN1CCOCC2(CCCN(C(=O)c3cccc(O)c3)C2)C1 (stereo unspecified) | 26% |
| CN(C)CCCNC(=O)c1ccc(Cl)cc1Cl | 16% |
| Cn1cc(C(=O)NC(Cn2cccn2)C(C)(C)C)cn1 (stereo unspecified) | 35.2% |
| CNC(=O)C1CN(C(=O)c2cccnc2)CCN(S(C)(=O)=O)C1 (stereo unspecified) | 9.25% |
| O=C(c1cc(F)cc2[nH]cnc12)N1CCCCC1Cn1cccn1 (stereo unspecified) | 77.4% |
| CCc1cc(NCCCc2nc(C)no2)nc(-c2ccncc2)n1 | 17.6% |
| Cc1noc(C)c1C(=O)N1CCCCC1c1cc(C)n2ccnc2n1 (stereo unspecified) | 30.4% |
| CCN(CC1CCOC1)C(=O)c1ccc(N2CCOCC2)c(F)c1 (stereo unspecified) | 66.2% |
| COc1cc(CNCc2ccnc(N3CCOCC3)c2)cc(Cl)c1OC | 40.3% |
| CC1CCCCN1CCNC(=O)c1ccn(-c2ccc(F)cc2)n1 (stereo unspecified) | 34.1% |
| O=C(O)c1c(-c2ccncc2)ncc2c1CCN(C1CCOC1)C2 (stereo unspecified) | -12.4% |
| FC(F)(F)c1cc(NCCCn2cccn2)nc(-c2cccnc2)n1 | 15.1% |
| CN(C)c1cc(C2CCCN(C(=O)c3ccc(=O)[nH]n3)C2)ccn1 (stereo unspecified) | 34.1% |
| CC(NC(=O)NCCCn1cncn1)c1ccc2c(c1)OCCO2 (stereo unspecified) | 21.8% |

| Structure (SMILES) | INHIBITION |
| --- | --- |
| CCOc1cc(/C=C/c2ncc(C(=O)O)s2)cc(Br)c1O | -13.3% |
| O=C(O)COc1ccc(CN2CCCC(CCc3ccccc3)C2)cc1 (stereo unspecified) | 28.5% |
| CCCN1CCC=C(C2c3nc[nH]c3CCN2C(=O)c2ccco2)C1 (stereo unspecified) | 25.1% |
| Cc1ccc(C(=O)N(C)CC(=O)Nc2cccc(C)n2)cn1 | 16.8% |
| CN1CC2(CCN(C(=O)CCc3nc4cccnc4n3C)C2)OC1=O (stereo unspecified) | -19.1% |
| O=C(NCC(=O)N1CCc2ccccc2C1)c1cnccn1 | -112% |
| CC(=O)N1CC[C@H]2[C@H](C[C@@H](CN3CCCC3)N2c2nccs2)C1 | 0.71% |
| CN(C)c1ncc(CNC(=O)Nc2ccc(C(F)(F)F)cc2)n1C | 78.6% |
| COc1c(C)cnc(CN2CCCC2Cn2nc(C)nc2C)c1C (stereo unspecified) | 27.6% |
| Cc1c(CN2CCCC(C(=O)CCc3ccccc3)C2)cc(C#N)n1C (stereo unspecified) | 19.4% |
| Cc1cnc(N2CCCn3c(nnc3CN(C)C(C)C)C2)nc1 | -19.2% |
| Cc1cc(-c2cnc(NCc3ccccn3)nc2C(C)C)on1 | 24.4% |
| Cn1nc(-c2cccc(Cl)c2)c(Br)c1C(=O)O | 46.1% |
| CCNC(=O)N(C)C(c1cccnc1)C(C)C (stereo unspecified) | 63.5% |
| CCNC(=O)[C@@H]1C[C@@H](N)CN1C(=O)CCc1ccc(C)c(C)c1 | 15.3% |
| Cc1ccc(S(=O)(=O)c2ncccc2CN2CCOCC2)cc1 | 37.8% |
| CCCN(CC)c1ccc(C(=O)N2CCCC2c2cnn(C)c2)cn1 (stereo unspecified) | 22.3% |
| Cc1cccc2[nH]cc(CC(=O)N3CCC(Nc4cccnn4)CC3)c12 | 24% |
| CCOc1ccc(C2SCC(=O)Nc3c2c(=O)[nH]n3C(C)C)cc1 (stereo unspecified) | 44.9% |
| CS(=O)(=O)CCC(=O)N1C[C@H]2CC[C@@H](C1)N(Cc1ccccn1)C2=O | 5.38% |
| CC(Nc1ncnc2c1CCNC2)c1ccc2c(c1)CCCC2 (stereo unspecified) | 88.6% |
| CC(C)=CCN1CCN(Cc2nccn2C)C(C)C1 (stereo unspecified) | 35.77% |

| Structure (SMILES) | INHIBITION |
| --- | --- |
| CN(C)[C@H]1CCCCN(Cc2cnc(NCc3ccccc3)nc2)C1 | 57.5% |
| CCS(=O)(=O)NC[C@]12COC[C@H]1CN(Cc1sccc1C)C2 | 28.7% |
| CCn1cc(Br)c(C(=O)NCc2ccc(F)cc2)n1 | -34% |
| CCN1Cc2ccccc2CC2(CCN(CC3CCC3)CC2)C1=O | 36.5% |
| CCc1ccc(C(CNC(=O)c2c(C)noc2C)N(C)C)cc1 (stereo unspecified) | 58.9% |
| Cc1ccccc1CCC1CCCN(C(=O)Cc2cc(=O)[nH]c(N)n2)C1 (stereo unspecified) | -33% |
| Nc1nccc(N[C@H]2CN(CC(=O)NC3CCCCC3)C[C@@H]2C2CC2)n1 | 56.2% |
| CNc1nc(CNC(=O)Nc2ccc([S+](C)[O-])c(F)c2)cs1 (stereo unspecified) | 22.955% |
| Cc1cc(C(=O)N2CCN(Cc3ccsc3)CC2)n(C)n1 | -3.2% |
| Cc1cc2n(n1)CC(CNC1CCN(Cc3ccccc3C)CC1)CN2 (stereo unspecified) | 16.6% |
| O=C(CC1CC1)NCc1cn2c(n1)CN(Cc1nccs1)CC2 | 33.4% |
| CCc1nnc2ccc(N3CCN(S(=O)(=O)c4ccc(C)s4)CC3)nn12 | 10.1% |
| Cc1cc(NCCc2c[nH]cn2)nc(-c2cccnc2)n1 | -14.1% |
| O=C(COC[C@]12COC[C@H]1CN(C1CCC1)C2)N1CCCC1 | 60.2% |
| CC(NC(=O)CN1C=Nc2ccccc2S1(=O)=O)c1ccccc1 (stereo unspecified) | -18.5% |
| CS(=O)(=O)c1ccc(-c2cc(C3CC3)c(C#N)c(N)n2)cc1 | -21.2% |
| COc1cc(-c2nc3c([nH]2)CCCNC3=O)ccc1O | -53% |
| NC(=O)C1(CCCc2ccccn2)CCCN(CCO)C1 (stereo unspecified) | 30.8% |
| c1ccc(-n2ncc(CNCC3CCCN3c3cccnn3)n2)cc1 (stereo unspecified) | 57.2% |
| CCN1CC[C@@]2(C(=O)N3CCOCC3)CCN(C(=O)NC)CC[C@@H]12 | -19.6% |
| CC(C1CC1)N(C)C(=O)CCn1cccn1 (stereo unspecified) | 49% |
| O=C(c1cnccn1)N1CCN2C[C@H](OCc3ccccc3)C[C@H]2C1 | 11% |

| Structure (SMILES) | INHIBITION |
| --- | --- |
| Cc1ccc(C(=O)N2CCN(Cc3cccs3)CC2)n1C | 19.4% |
| CC(Sc1nnnn1C1CCOCC1)C(F)(F)F (stereo unspecified) | 52.8% |
| CN(C)C(=O)N1CCC2(CCCN(Cc3cnn(C)c3)C2)C1 (stereo unspecified) | 52.9% |
| CC(C)N1CC[C@H](c2nc3ccc(C(F)(F)F)cc3[nH]2)C1 | 30.3% |
| CC(=O)NCCC(=O)Nc1sccc1C(=O)C(C)(C)C | 48.9% |
| CN(C)S(=O)(=O)N1CCCC(c2nccn2Cc2cccnc2)C1 (stereo unspecified) | 11.9% |
| Cc1cnc(N2C[C@H]3CCCC(N(C)Cc4ccccn4)[C@H]3C2)nc1 (stereo partly specified) | 55.7% |
| CC1(C(=O)N2CCOCC2)CN(Cc2ccccn2)CCO1 (stereo unspecified) | 44.4% |
| CC(NC(=O)N1CCNC(=O)CC1)c1c(F)cccc1Cl (stereo unspecified) | -36.75% |
| O=c1c(Cc2ccccc2)c(O)ccn1Cc1cccs1 | -23.5% |
| CC1(C(N)=O)CN(CC2CCC2)CCO1 (stereo unspecified) | -1.75% |
| CCC1CCCCN1C(=O)Cn1nc(-c2cc(C)oc2C)cc(N)c1=O (stereo unspecified) | 37.5% |
| Cc1cccc(CS(=O)(=O)CC(O)Cn2cccn2)c1 (stereo unspecified) | 15.5% |
| CCn1c(C)cc(C(=O)N2C[C@@H](C(=O)O)[C@H](c3ccccc3C)C2)c1C | 0.33% |
| CN(C)S(=O)(=O)N1CCOCC1CC(=O)NCCOc1ccccc1 (stereo unspecified) | 23.5% |
| CSCC[C@H]1CN2CCC[C@H]2CN1Cc1cn(C)nc1C | 5.11% |
| CS(=O)(=O)CC(=O)N1C[C@H]2CCC[C@@]2(COc2ccccn2)C1 | -0.453% |
| c1ccc(OCc2nnn3c2CN(c2ncccn2)CCC3)nc1 | 57.1% |
| Cc1ccoc1C(=O)N1Cc2c(Cn3ccnc3)nn(C)c2C1 | 39.2% |
| O=C(NCc1cccnc1)c1ccc2nccn2c1 | 32.5% |
| O=C(CN1CCC(C(=O)c2cc(F)ccc2F)CC1)NC1CCCC1 | 51.3% |
| Cc1ccc(C)c(NS(=O)(=O)c2cc3c(c(C(=O)O)c2)OCCO3)c1 | 38.8% |

| Structure (SMILES) | INHIBITION |
| --- | --- |
| Cc1cccc(CN2CCOCC3(CCN(C4CCOCC4)C3)C2)n1 (stereo unspecified) | -34.9% |
| CC(C)(C)NC(=O)Cn1nc(C2CC2)cc(C(F)(F)F)c1=O | 28.7% |
| c1ccc(C2CCCN(c3cncc(-n4cccn4)n3)CC2)cc1 (stereo unspecified) | 90.2% |
| COc1ccccc1NC(=O)Cc1c(C)nc2c(c1C)c(=O)[nH]n2C | -16.5% |
| CC(=O)Nc1nc(C2CCN(C(=O)Cc3ccccc3)CC2)cs1 | 0.301% |
| Cc1cn(-c2ccccc2)nc1NS(=O)(=O)c1cc(C(=O)O)sc1C | 8.38% |
| CCCOc1cc(CNC(=O)Nc2cccc(C(C)=O)c2)ccn1 | 16.6% |
| COc1ccc(CN2CCCCC2Cn2nc(C)nc2C)cc1F (stereo unspecified) | -37.7% |
| CCC(=O)N(C)C1CCN(Cc2ncc(C)c(OC)c2C)CC1 | 10.8% |
| O=C(c1ccccc1)C1CCN(c2cncc(-n3cccn3)n2)CC1 | 74.8% |
| O=C1CC2(CCN(S(=O)(=O)c3cccs3)C2)CN1c1ccccc1 (stereo unspecified) | -0.104% |
| CC(O)CN1CCC(CNCc2cccc(Cl)c2)CC1 (stereo unspecified) | 24% |
| CC(C)(C)c1nc(NS(=O)(=O)c2cccc(F)c2)no1 | 82.2% |
| Cc1cc(-c2cnn(CCNC(=O)c3cc[nH]n3)c2C2CC2)on1 | 18.9% |
| OC1CCN(c2ccc(CNc3nc4ccccc4o3)cc2F)CC1 | -37.7% |
| Cc1nccn1CC(=O)N1CC(Cc2nccc3ccn(C)c23)C1 | 34% |
| CNC(=O)[C@@]12CCC3(CCN(S(C)(=O)=O)CC3)[C@@H]1CN(C(C)=O)C2 | 40.1% |
| CCOCCOC(C)C(=O)NCc1cn2cc(Cl)ccc2n1 (stereo unspecified) | 53.4% |
